Most compounds without a hit are left out; they make up all but 6.2% or so of the library.
ATXN2 expr inh: inhibitors of ATXN2 expression; actives 0.72% (n = 360,000); HEK-293 ATXN2-luciferase reporter, luminescence, 24 h; Potency, µM (doses to about 57 µM), inactives show at the highest dose activity change, negative = inhibition, most hits filed as inhibitors; note: % is set by controls: 0 for no effect and ±100 for the full control effect; nearly all actives have a fitted effect of over 55% in size
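qHTS (up to 57 uM final) was run with 24 h compound exposure of reporter cells at 37 °C. Each well was multiplexed: SteadyGlo luminescence measured ATXN2-luciferase expression after a fluorogenic Gly-Phe-AFC viability readout (25 uM final).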
HT1080-NT tox: kills 2HG-producing HT-1080-NT fibrosarcoma cells; AID 686970; actives 1.6% (n = 360,000); HT-1080-NT fibrosarcoma viability, CellTiter-Glo ATP luminescence, 48 h; Potency, µM (top dose mostly 46.1 µM), inactives show top-dose activity, negative = less viability, hits mostly cytotoxic;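 note: NT is the 2HG producing partner of a matched IDH1 knockdown line; 0% = DMSO-treated cells and -100% = media-only wells without cells; nearly all actives have a fitted effect of over 55% in size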
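A 48-hour cytotoxicity screen used HT-1080-NT cells plated 2 hours before compound delivery. ATP-based CellTiter-Glo luminescence measured viability, normalized to DMSO and no-cell controls.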
HT1080 IDH1KD tx: kills HT-1080 cells with IDH1 knockdown | Potency, µM (highest dose often 46.1 µM), for inactives: at the highest dose activity, negative = toxicity, hits mostly cytotoxic | HT-1080 IDH1 knockdown viability, ATP luminescence, 48 h | actives 2% (n = 360,000);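 note: 0% = DMSO wells and -100% = cell-free medium wells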
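After a 2 h attachment period, IDH1KD HT-1080 cells took pin-transferred compound for 48 h at 37 °C; ATP-based luminescence after 10 min room-temperature reagent incubation reported viability.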
KB-3-1 cytotox: kills parental KB-3-1 adenocarcinoma cells | Potency, µM (top dose mostly 46.1 µM), actives largely listed as cytotoxic | AID 1347075 | KB-3-1 viability, CellTiter-Glo ATP luminescence, 72 h | actives 1.4% (n = 400,000); note: % is set by controls: 0 for no effect and ±100 for the full control effect; nearly all actives have a fitted effect of over 60% in size
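Cells are dispensed, compounds pinned in, plates held at 37 °C for 72 h, then CellTiter-Glo is added and luminescence read after 10 minutes. Cell line: parental KB-3-1 in phenol-red-free DMEM, 10% FBS.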
KB-V1 cytotox: kills drug-selected multidrug resistant KB-V1 cells; KB-V1 MDR cells viability, CellTiter-Glo, 72 h; Potency, µM (highest dose often 46.1 µM), usual class: cytotoxic; actives 3.4% (n = 400,000); note: % is set by controls: 0 for no effect and ±100 for the full control effect; nearly all actives have a fitted effect of over 60% in size
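Following 72 h at 37 degrees C with compound, KB-V1 cell viability was read by CellTiter-Glo luminescence, medium being phenol-red-free DMEM plus 10% FBS; concentration-response parameters came from normalized, curve-fitted qHTS data.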
S2 tox: cell viability loss in ATXN counter-screen. S2 cells (HEK-293 line with an ATXN2-luciferase reporter) viability, CellTiter-Fluor protease fluorescence, 24 h. actives 0.49% (n = 400,000). Potency, µM (top dose mostly 56.7 µM), actives largely listed as cytotoxic; note: nearly all actives have a fitted effect of over 40% in size
* = called active by the depositor; i = inactive; ? = inconclusive; · = not tested or not shown; ! = not active in a repeat. Calls come from the whole dose curve; as a rule, active = well fitted curve in the direction sought with a large enough effect; inconclusive = small, poorly fitted or top-dose-only effect, or another doubt; inactive = no such curve, though single readings can be large; an effect the other way counts as inactive or inconclusive. Potency is the fitted concentration of half-maximal effect.

SMILES | ATXN2 expr inh | HT1080-NT tox | HT1080 IDH1KD tx | KB-3-1 cytotox | KB-V1 cytotox | S2 tox
Cc1cccc(OCC(=O)Nc2cc(C)c(O)c(-c3nc4ccccc4o3)c2)c1 | · | · | · | i | i | ·
COc1cc2c(cc1OC)C(c1cccs1)N(C(=O)C(C)C)CC2 (stereo unspecified) | · | -9% | -16% | ? | 14µM* | ·
N#CC1=C2SCC(O)(c3ccccc3)N2C(=O)CC1c1ccccc1F (stereo unspecified) | -7% | ? | 16µM* | 9.2µM* | ? | ?
CN(C)S(=O)(=O)c1cccc(NC(=O)CSc2nc3ccccc3n2-c2ccccc2)c1 | -16% | -23% | ? | ? | 2.3µM* | i
CCOC(=O)C1CCCN(C(=O)C2c3ccccc3Oc3ccccc32)C1 (stereo unspecified) | 5% | 6% | 1% | i | 12µM* | ?
O=C(CNC(=O)C1COc2ccccc2O1)N/N=C\c1ccccc1Cl (stereo unspecified) | -8% | 4% | 13% | i | i | i
COc1ccc(NC(=O)c2ccc3c(=O)n4nc(Nc5ccccc5C)sc4nc3c2)cc1Cl | -16% | · | · | i | i | i
Nc1c(C(=O)Nc2ccc3c(c2)OCCO3)nnn1Cc1ccc(Br)cc1 | 47% | -11% | -12% | i | i | i
Nc1cccc(C(=O)OCC(=O)Nc2cccc3c2C(=O)c2ccccc2C3=O)c1 | 7% | -25% | ? | i | i | i
COC(=O)c1ccc(CC2(C)C(=O)Nc3ccc(-c4cccc(C(F)(F)F)c4)cc32)o1 (stereo unspecified) | ? | ? | ? | ? | ? | 32µM*
O=C(Nc1ccc(Cl)cc1)Nc1nnc(CSc2ccc(Cl)cc2)s1 | ? | 17% | 30% | ? | ? | ?
O=C(NCc1cccnc1)c1ccc(NC(=O)c2ccc(Br)cc2)cc1 | 0% | 12µM* | 5.8µM* | i | i | i
CSc1oc(-c2ccccc2)nc1S(=O)(=O)c1ccc(C)cc1 | -2% | 6% | -18% | i | 21µM* | i
CN(Cc1cn(C)nc1-c1ccc(Oc2ccccc2)cc1)Cc1cnc2ccccn12 | · | 29µM* | -20% | i | i | ·
COc1ccc(CNC(=O)c2cccc(NC(=O)c3ccccc3)c2)cc1 | -14% | -19% | -18% | i | i | i
COc1ccc(-c2csc(NC(=O)C3CCN(c4ncnc5sc(C)c(C)c45)CC3)n2)cc1OC | 7.9µM* | 5.8µM* | ? | ? | i | i
CCc1ccc(CNC(=O)CCCN2C(=O)CCn3nc(-c4cccn4C)cc32)cc1 | -14% | · | · | i | i | ?
CC(C)(C)C1=CC(=Nc2ccccc2N)C=C(C(C)(C)C)C1=O | 14% | ? | ? | ? | ? | i
CN(C)C(=O)CSc1nnc([C@H](Cc2c[nH]c3ccccc23)NC(=O)OC(C)(C)C)o1 | 0% | -3% | 10% | i | 13µM* | i
Cc1ccc(CNC(=O)c2c3c(nc4ccccc24)C(=O)N(C2CCCCC2)C3)cc1 | · | · | · | i | i | ·
Cc1cccc(C)c1NC(=O)CSc1nc2ncccc2o1 | 1% | · | · | i | i | i
CC1(C)Cc2c(C#N)c(N3CCN(C(=O)c4ccccc4)CC3)nc(Cc3ccccc3)c2CO1 | -2% | ? | ? | ? | 18µM* | i
Cc1ccccc1[C@H](NC1c2ccccc2C=Cc2ccccc21)P(=O)(c1ccccc1)c1ccccc1 | ? | 15µM* | 13µM* | ? | ? | ?
Cc1ccc(S(=O)(=O)Nc2cccc(C(=O)NCC(c3ccc(F)cc3)N3CCOCC3)c2)cc1 (stereo unspecified) | -11% | -3% | 7% | i | ? | i
CC(NC(=O)c1cnn2c1NC(=C1CC1)C=C2C(F)F)c1ccncc1 (stereo unspecified) | · | · | · | ? | i | ·
COCCCNCCOCCOc1ccccc1-c1ccccc1 | -7% | -8% | -15% | i | 23µM* | i
